Test results published in PubChem BioAssay AID588689 (Southern Research Specialized Biocontainment Screening …, 2011).
About 1,000 (0.29%) of roughly 340,000 compounds were called active. No stated cut-off is given here; in the data, inconclusive means inhibition above about 29% without an active follow-up result; inactive means below that. A selection follows. Potency and affinity values are given separately.

Molecular target: Genome polyprotein (Dengue virus type 2 (strain 16681-PDK53)) (UniProt P29991)
Assay: flavivirus cap methylation enzyme inhibition – biochemical, confirmation dose response, primary screen (AID 588689)
Settings: Dengue-2 NS5 methyltransferase capping enzyme assay, at 25 µM, stronger effect = higher value

Chain of Genome polyprotein (Dengue virus type 2 (strain 16681-PDK53)) (P29991 whole entry, looked up): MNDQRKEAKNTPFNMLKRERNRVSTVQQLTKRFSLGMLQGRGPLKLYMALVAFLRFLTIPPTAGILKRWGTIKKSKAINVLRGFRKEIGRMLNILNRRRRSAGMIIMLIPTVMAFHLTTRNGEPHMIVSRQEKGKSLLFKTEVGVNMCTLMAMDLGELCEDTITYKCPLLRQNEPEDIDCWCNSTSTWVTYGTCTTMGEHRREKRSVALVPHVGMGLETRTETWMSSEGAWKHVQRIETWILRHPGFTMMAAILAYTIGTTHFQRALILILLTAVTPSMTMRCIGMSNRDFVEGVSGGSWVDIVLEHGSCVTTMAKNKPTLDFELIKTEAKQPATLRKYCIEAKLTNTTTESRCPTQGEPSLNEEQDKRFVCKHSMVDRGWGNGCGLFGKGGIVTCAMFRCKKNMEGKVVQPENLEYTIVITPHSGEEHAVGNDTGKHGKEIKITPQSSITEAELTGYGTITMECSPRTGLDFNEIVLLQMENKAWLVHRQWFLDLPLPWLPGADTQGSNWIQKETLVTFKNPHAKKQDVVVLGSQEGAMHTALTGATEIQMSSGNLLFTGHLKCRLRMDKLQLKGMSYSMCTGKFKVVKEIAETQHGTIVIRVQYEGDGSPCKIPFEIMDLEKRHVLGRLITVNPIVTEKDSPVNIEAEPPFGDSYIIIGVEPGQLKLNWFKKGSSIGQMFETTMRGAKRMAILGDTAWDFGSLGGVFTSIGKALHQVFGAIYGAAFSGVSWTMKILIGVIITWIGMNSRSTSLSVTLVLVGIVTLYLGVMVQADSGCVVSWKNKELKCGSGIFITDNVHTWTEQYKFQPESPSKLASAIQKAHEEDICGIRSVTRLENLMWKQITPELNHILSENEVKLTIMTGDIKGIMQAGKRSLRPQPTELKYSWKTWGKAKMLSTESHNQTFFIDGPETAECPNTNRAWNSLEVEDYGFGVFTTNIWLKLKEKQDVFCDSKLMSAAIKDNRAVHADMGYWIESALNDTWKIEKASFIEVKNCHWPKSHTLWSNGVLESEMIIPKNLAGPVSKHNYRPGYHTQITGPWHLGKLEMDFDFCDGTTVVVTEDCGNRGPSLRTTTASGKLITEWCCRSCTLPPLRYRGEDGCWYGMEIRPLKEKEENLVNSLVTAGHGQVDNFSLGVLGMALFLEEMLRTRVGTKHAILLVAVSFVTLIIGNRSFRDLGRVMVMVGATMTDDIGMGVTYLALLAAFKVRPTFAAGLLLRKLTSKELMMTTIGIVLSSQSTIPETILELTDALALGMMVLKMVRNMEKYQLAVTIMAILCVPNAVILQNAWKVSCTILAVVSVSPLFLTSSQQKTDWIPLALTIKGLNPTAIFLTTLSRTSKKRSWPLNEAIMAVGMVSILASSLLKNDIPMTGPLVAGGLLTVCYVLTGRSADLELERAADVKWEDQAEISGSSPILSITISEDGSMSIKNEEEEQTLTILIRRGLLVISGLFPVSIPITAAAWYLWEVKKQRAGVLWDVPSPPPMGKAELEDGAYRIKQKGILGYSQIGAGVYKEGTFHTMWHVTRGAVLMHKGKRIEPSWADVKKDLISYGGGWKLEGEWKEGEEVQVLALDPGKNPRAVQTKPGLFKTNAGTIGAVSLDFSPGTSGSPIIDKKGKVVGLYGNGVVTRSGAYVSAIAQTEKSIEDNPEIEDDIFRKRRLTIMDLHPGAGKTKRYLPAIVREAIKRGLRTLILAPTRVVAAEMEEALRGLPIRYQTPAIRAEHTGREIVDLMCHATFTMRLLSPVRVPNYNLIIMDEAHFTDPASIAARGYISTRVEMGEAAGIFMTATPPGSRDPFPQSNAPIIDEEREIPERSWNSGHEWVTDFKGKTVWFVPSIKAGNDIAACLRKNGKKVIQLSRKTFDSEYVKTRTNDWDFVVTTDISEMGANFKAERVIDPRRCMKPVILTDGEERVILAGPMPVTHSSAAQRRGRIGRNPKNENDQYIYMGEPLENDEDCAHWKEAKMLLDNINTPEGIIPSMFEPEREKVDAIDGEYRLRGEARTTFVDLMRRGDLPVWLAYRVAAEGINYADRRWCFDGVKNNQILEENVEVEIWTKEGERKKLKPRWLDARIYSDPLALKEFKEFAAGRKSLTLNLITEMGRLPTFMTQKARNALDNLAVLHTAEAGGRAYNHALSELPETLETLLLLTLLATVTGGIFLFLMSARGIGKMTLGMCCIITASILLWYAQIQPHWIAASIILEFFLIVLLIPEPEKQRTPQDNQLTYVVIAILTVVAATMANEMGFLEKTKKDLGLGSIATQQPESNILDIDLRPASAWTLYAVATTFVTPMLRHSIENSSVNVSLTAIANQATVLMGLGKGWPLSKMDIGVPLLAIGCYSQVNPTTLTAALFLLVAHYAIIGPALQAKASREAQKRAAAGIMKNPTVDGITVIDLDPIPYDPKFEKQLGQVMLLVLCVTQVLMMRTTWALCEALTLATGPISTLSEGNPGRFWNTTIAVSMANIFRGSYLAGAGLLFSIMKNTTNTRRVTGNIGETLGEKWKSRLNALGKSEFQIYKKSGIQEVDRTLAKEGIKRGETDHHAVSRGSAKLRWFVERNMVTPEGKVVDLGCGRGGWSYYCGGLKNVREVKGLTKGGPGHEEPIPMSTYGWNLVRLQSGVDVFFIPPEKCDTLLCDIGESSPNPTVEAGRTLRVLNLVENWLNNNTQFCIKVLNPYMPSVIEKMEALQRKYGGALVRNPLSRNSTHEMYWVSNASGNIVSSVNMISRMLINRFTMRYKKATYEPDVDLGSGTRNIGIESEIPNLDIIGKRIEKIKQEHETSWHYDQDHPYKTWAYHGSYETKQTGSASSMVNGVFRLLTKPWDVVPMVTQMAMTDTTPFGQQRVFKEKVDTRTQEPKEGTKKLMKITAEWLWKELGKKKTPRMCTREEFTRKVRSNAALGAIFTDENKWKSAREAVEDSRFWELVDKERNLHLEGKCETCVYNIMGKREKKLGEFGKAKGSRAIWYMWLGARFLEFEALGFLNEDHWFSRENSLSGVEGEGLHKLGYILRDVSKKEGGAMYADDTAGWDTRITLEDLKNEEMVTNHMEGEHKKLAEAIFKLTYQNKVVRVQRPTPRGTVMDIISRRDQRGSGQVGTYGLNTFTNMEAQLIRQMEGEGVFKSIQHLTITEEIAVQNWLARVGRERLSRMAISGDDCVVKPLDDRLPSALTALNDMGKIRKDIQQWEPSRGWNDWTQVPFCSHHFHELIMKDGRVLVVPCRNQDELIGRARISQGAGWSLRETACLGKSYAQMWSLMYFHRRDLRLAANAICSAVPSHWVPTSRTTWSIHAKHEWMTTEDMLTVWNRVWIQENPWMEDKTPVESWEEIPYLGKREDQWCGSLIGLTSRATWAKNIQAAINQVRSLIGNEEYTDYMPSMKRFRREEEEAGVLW

Structure (SMILES)	inhibition	inhibition (measured here: pilot screen replicate inhibition) [%]
CCCCNC(C(=O)Nc1ccc([N+](=O)[O-])cc1Br)c1ccccc1 (stereo not given)	1.47% (inactive)	
COc1ccc(C(=O)N2CCC(C(=O)Nc3ccc4c(c3)OCO4)CC2)cc1	-4.42% (inactive)	
O=C(NCc1ccc(F)cc1)C(=O)NCC1OCCN1S(=O)(=O)c1cc(F)ccc1F (stereo not given)	6.59% (inactive)	
Cc1ccc([N+](=O)[O-])cc1NC(=O)C(C)NS(=O)(=O)c1ccc(F)cc1 (stereo not given)	2.19% (inactive)	
COc1ccc(NC(=O)CCCc2nc3ccccc3c(=O)[nH]2)cc1Cl	6.22% (inactive)	
CCN(CC)CCCN1C=C2C(=O)C(C)(OC(=O)CCC(=O)OC)C(=O)C(Br)=C2C=C1c1ccc(OC)cc1 (stereo not given)	8.8% (inactive)	
COC(=O)CCC(=O)OC1(C)C(=O)C2=CN(Cc3ccc(OC)cc3)C(c3ccc(OC)cc3)=CC2=C(Br)C1=O (stereo not given)	17.2% (inactive)	
COC(=O)CCC(=O)OC1(C)C(=O)C2=CN(CCc3c[nH]c4ccccc34)C(c3ccc(OC)cc3)=CC2=C(Br)C1=O (stereo not given)	-2.45% (inactive)	
COC(=O)CCC(=O)OC1(C)C(=O)C=C2C=C(C3CC3)N(CC3CC3)C=C2C1=O (stereo not given)	9.84% (inactive)	
COC(=O)CCC(=O)OC1(C)C(=O)C=C2C=C(C3CC3)N(CCCOC(C)C)C=C2C1=O (stereo not given)	7.22% (inactive)	
COC(=O)CCC(=O)OC1(C)C(=O)C=C2C=C(C3CC3)N(C3CCCC3)C=C2C1=O (stereo not given)	12.8% (inactive)	
COC(=O)CCC(=O)OC1(C)C(=O)C=C2C=C(C3CC3)N(Cc3ccc(OC)cc3)C=C2C1=O (stereo not given)	17.3% (inactive)	
COC(=O)CCC(=O)OC1(C)C(=O)C=C2C=C(C3CC3)N(C3CCCCC3)C=C2C1=O (stereo not given)	12.7% (inactive)	
N#Cc1ccc(CN2CCN(C(=O)CCNS(=O)(=O)c3ccc(F)c(F)c3)CC2)cc1	-7.08% (inactive)	
O=C(CSc1ccc2c(c1)OCCO2)NCC1CCCO1 (stereo not given)	-10.5% (inactive)	
O=c1c(-c2ccccc2)c(O)c2c(n1-c1ccccc1)CCCC2	-3.21% (inactive)	
O=C(O)c1ccc(-c2ccco2)n1Cc1ccccc1	4.75% (inactive)	
O=C(CN1CCN(Cc2ccc(F)cc2)CC1)Nc1ccccc1F	1.36% (inactive)	
CCN(C(=O)CSc1nc2ccccc2c(=O)n1CCOC)C1CCS(=O)(=O)C1 (stereo not given)	1.48% (inactive)	
COc1ccc(NC(=O)c2cccc3c2C(=O)c2ccc(-c4ccc(F)cc4OCc4ccccc4)cc2S3(=O)=O)cc1	-0.7% (inactive)	
CC(C)c1cccc(-c2ccc3c(c2)S(=O)(=O)c2cccc(C(=O)NCc4ccccc4)c2C3=O)c1	-6.42% (inactive)	
O=C1c2ccc(-c3ccc(F)cc3OCc3ccccc3)cc2S(=O)(=O)c2cccc(C(=O)N3CCCC3)c21	8% (inactive)	
CC(C)c1cccc(-c2ccc3c(c2)S(=O)(=O)c2cccc(C(=O)NC4CCCC4)c2C3=O)c1	-4.92% (inactive)	
O=C(OCCN1CCCCC1)c1ccccc1Cl	7.44% (inactive)	
CN(CC(=O)Nc1cccc(F)c1)CC(=O)N1CCCCC1	6.98% (inactive)	
COc1ccc(CN2CC(C(=O)NCCC(C)C)CC2=O)cc1 (stereo not given)	6.67% (inactive)	
CC(C)(C)C(=O)NCCCc1ccccc1	-0.68% (inactive)	

Structure (SMILES)	inhibition	inhibition (measured here: pilot screen replicate inhibition) [%]
CCOc1cc(/C=C2\NC(=O)NC2=O)cc([N+](=O)[O-])c1O	71.9% (inactive)	
COc1cc(/C=C2/C(=O)NN(c3ccc(Cl)cc3)C2=O)ccc1OC(=O)c1ccco1	15.2% (inactive)	
CCOc1cc(/C=C2/NC(=O)NC2=O)cc([N+](=O)[O-])c1O	22.9% (inactive)	
COc1cc(/C=C2\C(=O)NN(c3ccccc3)C2=O)cc([N+](=O)[O-])c1O	26.6% (inactive)	
COc1cc(/C=C2/C(=O)NN(c3cccc(F)c3)C2=O)ccc1OC(=O)c1ccco1	23% (inactive)	
COc1cc(/C=C2\C(=N)N3N=C(S(C)(=O)=O)SC3=NC2=O)ccc1OC(=O)c1ccco1	-59.7% (inactive)	
CCOc1cc(/C=C2/C(=O)N(c3ccccc3)N=C2C)ccc1OC(=O)c1ccco1	19.1% (inactive)	
COc1cc(/C=C2\C(=O)NN(c3ccc(C)cc3)C2=O)cc([N+](=O)[O-])c1O	17.9% (inactive)	
Cc1cc(C)c(NC(=O)c2ccc3c(c2)NC(=O)C(C)S3)c(C)c1 (stereo not given)	-0.76% (inactive)	
O=S(=O)(NCCc1ccc(F)cc1)c1ccc(F)cc1Br	-1.99% (inactive)	-0.92
CCCCCC(=O)NNC1=NCC(Cc2cccc(Cl)c2)S1 (stereo not given)	-9.62% (inactive)	
CCN(Cc1cnn(C)c1)Cc1nc(Cc2ccccc2Cl)no1	-2.18% (inactive)	
CCCCN1C(=O)/C(=C2\SC(N3CCCCC3)=NC2=O)c2ccccc21	1.1% (inactive)	
O=C(NCc1ccccc1)c1cccc(S(=O)(=O)N2CCCCC2)c1	-8.7% (inactive)	
COc1ccc(OC)c(/C=N/NC(=O)c2ccncc2)c1	-7.07% (inactive)	
CCc1ccccc1N(CC(=O)OC)S(C)(=O)=O	3.12% (inactive)	
O=C1OC2(c3ccccc31)c1ccccc1-c1ccccc12	8.53% (inactive)	
O=C1OC(c2ccccc2)(c2ccccc2)c2ccccc21	-6.99% (inactive)	
Cc1cc(O)ccc1C1(c2ccc(O)cc2C)OC(=O)c2ccccc21	-9.01% (inactive)	
O=C1OC(c2ccccc2)(c2ccc(O)cc2)c2ccccc21 (stereo not given)	0.78% (inactive)	
CC1CCCN(C(=O)c2nn(C)c3c2CS(=O)(=O)c2ccccc2-3)C1 (stereo not given)	-6.35% (inactive)	
COc1ccc(/C=C/C(=O)NC(C)(C)C)cc1S(=O)(=O)N1CCOCC1	3.24% (inactive)	
O=C(Nc1ccc2oc(=O)ccc2c1)c1cc([N+](=O)[O-])ccc1N1CCOCC1	-4.64% (inactive)	
Cc1ccc(OC(C)C(=O)N2CC(=O)Nc3ccccc32)cc1 (stereo not given)	1.78% (inactive)	
C[C@@H]1CN([C@@H](C)CO)C(=O)Cc2cc(NC(=O)Nc3ccc(F)cc3)ccc2O[C@@H]1CN(C)Cc1ccc(Cl)c(Cl)c1	-10.3% (inactive)	
Cc1nc(SCC(=O)NC(C)(C)C)c2c(-c3cccs3)csc2n1	-9.82% (inactive)	
COc1ccc(N2CCN(C(c3nnnn3C3CCCC3)C(C)C)CC2)cc1 (stereo not given)	-0.74% (inactive)	
